Paper doi:10.1101/2025.02.07.636106

Biological target: Histone deacetylase 2 (UniProt Q92769)
Assay: cross-link between two proteins; affinity purification or IP with mass spectrometry; cross-linking mass spectrometry

Sequence of Histone deacetylase 2 (Q92769 whole entry): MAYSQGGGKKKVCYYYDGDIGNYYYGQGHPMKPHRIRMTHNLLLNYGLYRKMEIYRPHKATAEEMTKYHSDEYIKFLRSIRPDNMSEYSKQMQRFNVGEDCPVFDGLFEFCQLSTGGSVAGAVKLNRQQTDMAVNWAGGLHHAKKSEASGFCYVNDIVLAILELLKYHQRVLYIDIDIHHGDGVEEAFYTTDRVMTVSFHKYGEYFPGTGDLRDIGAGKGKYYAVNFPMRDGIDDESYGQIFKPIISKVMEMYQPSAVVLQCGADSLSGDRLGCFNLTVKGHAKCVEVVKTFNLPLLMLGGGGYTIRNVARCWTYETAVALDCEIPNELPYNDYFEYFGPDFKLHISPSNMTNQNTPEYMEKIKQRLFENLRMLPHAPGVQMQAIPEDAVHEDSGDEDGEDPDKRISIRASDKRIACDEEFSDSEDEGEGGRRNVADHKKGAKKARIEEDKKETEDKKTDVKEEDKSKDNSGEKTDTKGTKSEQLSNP

Listed as a hit, yes:
Methyl-CpG-binding domain protein 3, O95983
Transcriptional repressor p66-beta, Q8WXI9
ATP-dependent chromatin remodeler CHD4, Q14839
Histone-binding protein RBBP7, Q16576
